Rows were chosen to be rich in hits. Some 21% of all compounds tested hit in one or more screens of this group.
Shiga inhibitor: inhibitors of Shiga toxin in Vero cells; 290,000 compounds, 9.2% hits; inhibition, % at 38.7 µM; Vero cells, Shiga toxin protein synthesis inhibition reporter; in the data active = inhibition mostly above about 28%, no sharp cut-off; inactive = mostly below about 43%
Pf growth 48h: P. falciparum growth inhibition at 48 hours (one generation); Potency, µM (top dose mostly 28.7 µM), most hits filed as inhibitors; P. falciparum luciferase growth in erythrocytes, 48 h; 310,000 compounds, 5.9% hits
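Here the parasites carry a stable luciferase gene and grow inside erythrocytes in Albumax-based RPMI medium with compound for one erythrocytic cycle. Activity is scored as loss of luminescent signal.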
Pf growth 96h: P. falciparum growth inhibition at 96 hour, primary screen for plastid delayed-death inhibitors. P. falciparum luciferase reporter growth, 96 h. Potency, µM (titrated, usually from 28.7 µM), most hits filed as inhibitors. 320,000 compounds, 6.9% hits
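Compounds incubated with erythrocytes infected by luciferase-expressing P. falciparum (2% hematocrit, 0.05% parasitemia final) for 96 hours, 37 C in 5% CO2. Growth inhibition scored as decreased luciferase luminescence.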
AMA1-RON2 inh: AMA1-RON2 (P. falciparum) interaction inhibition. AlphaScreen AMA1-biotinylated RON2 peptide binding. 360,000 compounds, 0.2% hits. Potency, µM (titrated, usually from 58.2 µM), usual class: inhibitors; also: nearly all actives have a fitted effect of over 45% in size
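AMA1 (3D7) with his tag at 25 nM final met compounds first, then biotinylated RON2 peptide at 25 nM; detection used donor plus acceptor beads, 10 µg/mL apiece, read by AlphaScreen after 30 min at room temperature.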
Cycloheximide cs: counter-screen hit for Shiga toxin inhibitors, cycloheximide. max response, %. 300,000 compounds, 12% hits. cell reporter, cycloheximide protein synthesis inhibition counterscreen. AID 2314; in the data active = max response mostly above about 13%, no sharp cut-off; inactive = mostly below about 14%; also: read at 38.3 µM for the half of the compounds with a filed dose
HCV inhibitor: blocks hepatitis C virus. Huh7.5.1 HCVcc-Cre infection, luciferase reporter, 44 h. Potency, µM (titrated, usually from 41.8 µM), actives largely listed as inhibitors. 340,000 compounds, 3.4% hits
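Infectious HCV cell culture screen: compound-treated cells (1,000/well, pre-plated 4 h) are infected with HCVcc-Cre at roughly 0.5 moi and grown 44 h. Infection is quantified by luciferase signal after 15 min substrate incubation at room temperature.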
A number is an active result; – = inactive; ? = inconclusive; · = no result given; [ ] = another dose, or the depositor's remark. Unless noted, calls follow the shape of the dose curve; as a rule, active = well fitted curve in the direction sought with a large enough effect; inconclusive = small, poorly fitted or top-dose-only effect, or another doubt; inactive = no such curve, though single readings can be large; an effect the other way counts as inactive or inconclusive.

SMILES	Shiga inhibitor	Pf growth 48h	Pf growth 96h	AMA1-RON2 inh	Cycloheximide cs	HCV inhibitor
COc1ccc(-c2csc(NC(=O)C3COc4ccccc4O3)n2)cc1OC (centres undefined)	–	–	?	–	–	11µM
O=C(CN1C(=O)NC2(CCCCCCC2)C1=O)Nc1cccc(Br)c1	·	·	·	–	·	?
Cn1c(=O)c2c(ncn2CC(=O)Nc2cc(S(=O)(=O)N3CCCCC3)ccc2O)n(C)c1=O	·	·	·	–	·	–
CCc1ccc(/C=c2\s/c(=C\C(=O)C(C)(C)C)[nH]c2=O)cc1	–	3.29µM	·	–	–	?
CCc1ccc(-c2nc(CS(=O)CC(=O)NCCN3CCCCCC3)c(C)o2)cc1 (centres undefined)	–	–	–	–	27	?
Cc1ccc([C@@H]2[C@@H]3C(=O)N(c4ccccc4)C(=O)[C@@H]3[C@]3(C)C(=O)N(Cc4ccccc4)CC(=O)N23)o1	–	?	–	–	–	–
O=C(NCC1CCCO1)c1cc2ccccc2cc1O (centres undefined)	·	?	?	–	·	–
Cc1csc(-c2nc3ccccc3n2C(C(=O)Nc2c(C)cccc2C)C2CC2)c1 (centres undefined)	·	·	·	–	·	·
Cc1cc([N+](=O)[O-])ccc1NCc1ccc2c(c1)OCCO2	–	?	?	–	–	10µM
Cc1csc(SCC(=O)Nc2cccc3nsnc23)n1	–	–	?	–	20	–
CC1CC(C)CN(C(=O)CSc2nnc(-c3ccco3)o2)C1 (centres undefined)	–	–	?	–	13	–
CN(C(=O)COc1ccccc1)c1nnc(-c2cccnc2)s1	–	–	–	–	–	–
Cc1ccc(C(=O)Cn2ncsc2=N)cc1	127	–	–	–	52	–
CC(C)(C)N1C(=O)c2ccccc2NC(=O)C1C(=O)NCc1ccco1 (centres undefined)	·	·	·	–	·	·
Cc1nnc(SCC(=O)c2ccc(C(C)C)cc2)s1	74	–	–	–	31	–
CCOc1ccc2c(=O)c(Oc3ccccc3OCC)coc2c1	–	·	?	–	–	–
CSCc1cc(C(=O)NC2CC2)c(N)s1	·	·	·	–	·	·
COc1cccc(C2C(C(=O)c3cccs3)=C(O)C(=O)N2CCN2CCOCC2)c1OC (centres undefined)	–	–	?	–	–	–
CC1=NN(c2ccccc2)C(=O)/C1=C\N(O)c1ccccc1	–	?	–	–	13	–
CC(=O)N1CCN(c2ccc(NCc3cccs3)cc2)CC1	–	–	·	–	–	–
Cc1cc(C)cc(-n2nnc3ccccc3c2=O)c1	·	·	·	–	·	·
Cc1nn2cc(-c3ccc(Cl)cc3)cnc2c1Cl	49	–	–	–	29	–
COCCNC(=O)C1(C)CCCN(CCOc2ccc(Cl)cc2)C1 (centres undefined)	·	·	·	–	·	·
COc1ccc(CNCC(O)(c2ccccc2)c2ccccc2)cc1	–	–	–	–	–	–
COC(=O)c1c(N)[nH]c(C(=O)c2ccccc2)c1-c1ccccc1Br	·	·	·	–	·	·
SMILES	Shiga inhibitor	Pf growth 48h	Pf growth 96h	AMA1-RON2 inh	Cycloheximide cs	HCV inhibitor
COc1ccccc1-c1ccc2c(c1)C(C)(Cc1ccc(OC(F)(F)F)cc1)C(=O)N2 (centres undefined)	·	·	·	–	·	·
CCOC(=O)c1c(NC(=O)COC(=O)Cc2ccccc2[N+](=O)[O-])sc(C(=O)N(C)C)c1C	·	?	–	–	·	10µM
C[C@H](NS(=O)(=O)c1ccc(Cl)cc1)C(=O)OCC(=O)NC(=O)Nc1ccc2c(c1)OCCO2	127	–	–	–	101	–
COc1ccccc1NC(=O)c1ccc(S(=O)(=O)N2CCCC2)cc1	–	·	–	–	–	–
CCc1ccc(NC(=O)N(C2CCCCC2)C(C)c2cccnc2)cc1 (centres undefined)	–	·	–	–	33.4	–
O=C(c1sc2cc(Cl)ccc2c1Cl)N1CCN(CCc2ccccn2)CC1	–	–	–	–	–	?
O=C(Nc1ccccc1)C1COc2ccccc2O1 (centres undefined)	57	–	–	–	22	–
COc1cccc2cc(-c3nnc(SCC(=O)Nc4nc(C)cs4)n3C)oc12	–	?	?	–	–	13µM
COc1cccc(-c2c(C#N)c(SC)nc3cc(C)nn23)c1	–	–	–	–	–	–
c1ccc(CN2CCN(c3nc(NCc4ccco4)c4ccccc4n3)CC2)cc1	–	?	·	–	–	?
CCNCCC(=O)N1c2ccccc2Sc2ccc(C(F)(F)F)cc21	·	–	?	–	–	?
Cc1cc(NC(=O)C2CC(=O)N(c3ccccc3C)C2)no1 (centres undefined)	–	–	11.7µM	–	–	?
Cc1ccc(S(=O)(=O)N2CCN(C(=O)COC(=O)/C=C/c3ccc(OC(F)F)cc3)CC2)cc1	·	·	·	–	·	–
COc1ccc(N2CCN(S(=O)(=O)c3cc(C)ccc3OC)CC2)cc1	–	–	–	–	–	2.82µM
Cc1cc(NC(=O)c2ccc3c(c2)C(=O)N(C(C)(C)C)C3=O)no1	–	–	?	–	21	–
CC(C)NC(=O)C1(C#N)C=C1c1ccccc1 (centres undefined)	·	·	·	–	·	·
O=C(CSc1nc2ccccc2nc1N1CCCC1)Nc1ccc(Cl)cc1	–	?	–	–	–	–
CC(=O)OC[C@H]1O[C@@H](Oc2cc(O)cc3oc(-c4ccc(O)cc4)cc(=O)c23)[C@H](O[C@@H]2O[C@@H](C)[C@H](O)[C@@H](O)[C@H]2O)[C@@H](O)[C@@H]1O	·	·	·	–	·	–
COc1ccccc1NS(=O)(=O)c1ccc(C)c(NC(=O)c2ccc(S(=O)(=O)N3CCCCCC3)cc2)c1	–	?	?	–	–	7.9µM
CCN(CC)C(=O)c1[nH]cnc1C(=O)NCc1ccccc1	·	·	·	–	·	–
Cc1ccc(OCC(=O)NCCO)cc1C	–	·	1.3µM	–	–	–
CC1Cc2ccccc2N1C(=O)CSc1nc2c(c(=O)n(C)c(=O)n2C)n1Cc1ccccc1 (centres undefined)	–	5.9µM	–	–	–	3.5µM
Cc1c(NS(=O)(=O)c2ccc3c(c2)OCCO3)cccc1-c1nc2cccnc2s1	–	–	?	–	–	13µM
CCn1c(=O)c2cc(C(=O)NCC(OC)OC)sc2c2ccccc21	–	–[0.00184 µM]	1.5µM	–	–	?
CN(C)CCCNc1ccc(-c2n[nH]c(=O)c3ccccc23)cc1[N+](=O)[O-]	·	?	–	–	–	?
CCOC(=O)O[C@@H](C)OC(=O)[C@@H]1N2C(=O)[C@@H](NC(=O)[C@@H](N)c3ccccc3)[C@H]2SC1(C)C	·	–	–	·	·	·
CCOC(=O)Nc1nc(-c2ccc(F)cc2F)cs1	12.0	–	?	–	54.5	?
c1ccc(-c2nn3c(C4CCCCC4)nnc3s2)nc1	–	–	–	–	–	–
